Records with an inconclusive call do not appear. Unmarked numbers belong to inactive results. The source made the active and inactive calls. Calls come from the whole dose curve; as a rule, active = well fitted curve in the direction sought with a large enough effect; inconclusive = small, poorly fitted or top-dose-only effect, or another doubt; inactive = no such curve, though single readings can be large; an effect the other way counts as inactive or inconclusive.

Assay [1] is described as follows: Tertiary RLuc qRT-PCR qHTS assay for Zika virus inhibitors (AID 1347169). Note: top concentration of the series differs between compounds; % is set by controls: 0 for no effect and ±100 for the full control effect; nearly all actives have a fitted effect of over 55% in size. Put shortly:
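Inhibition of ZIKV-RLuc replication in Vero cells, read as Renilla luminescence 1-1.5 hrs after live-cell substrate addition, following 48-72 hrs infection at MOI 1-2 in presence of compound.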
For orientation: In qPCR the cycle at which signal appears reflects the starting amount.

A short description of assay [2]: OV-KATE Cancer Cell Toxicity qHTS against the NCATS CANVASS Library (AID 1347345). Note: % is set by controls: 0 for no effect and ±100 for the full control effect. The text has this: Natural products and their derivatives continue to be wellsprings of nascent therapeutic potential. However, many laboratories have limited resources for biological evaluation, leaving their previously isolated or synthesized compounds largely or completely untested. To address this issue, the Canvass library of natural products was assembled (https://tripod.nih.gov/canvass), in collaboration with academic and industry researchers, for quantitative high-throughput screening (qHTS) across a diverse set of cell-based and biochemical assays. The pure (>85% purity by liquid chromatography/mass spectrometry [LC/MS]) Canvass library of 346 natural products were submitted by 45 academic laboratories and companies around the world. […] The library was formatted into 1536-well plates and evaluated in 50 qHTS (in an 11-pnt concentration series) bioassays with broad scope of disease-relevant mechanisms. The resulting data set from 50 different assays was then systematically analyzed to identify overall trends and specific natural products with interesting biological activities. […]
Cancer Cell Toxicity protocol for cell lines COV-362, OV-KATE, OV-SAHO, UWB1.289, UWB1.289-WTBRCA1, HEK-293, HPAF-II, Panc-1005, SW1088, or U-118MG. […] Luminescence signal was acquired via the ViewLux plate reader (PerkinElmer) using a clear filter, 2 second exposure and 2x binning settings.

The nature of assay [3]: HPAF-II Cancer Cell Toxicity qHTS against the NCATS CANVASS Library (AID 1347346). Note: % is set by controls: 0 for no effect and ±100 for the full control effect; nearly all actives have a fitted effect of over 55% in size. A digest of the protocol:
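1000 HPAF-II cells/well; 4 h pre-incubation; 11-pnt compound titration; 72 h, 37 degrees C/5% CO2; CellTiter-Glo, 15 min RT; luminescence read.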
Background: Quantitative high-throughput screening tests each substance at several concentrations.

A short description of assay [4]: UWB1.289 Cancer Cell Toxicity qHTS against the NCATS CANVASS Library (AID 1347347). Note: % is set by controls: 0 for no effect and ±100 for the full control effect; nearly all actives have a fitted effect of over 60% in size. Put shortly: (§1)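 Step one: seed 1000 cells per well. Step two: incubate 4 h. Step three: add test compounds in 11 concentrations. Step four: culture 72 h, then add CellTiter-Glo and record luminescence after 15min.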
A short description of assay [5]: OV-SAHO Cancer Cell Toxicity qHTS against the NCATS CANVASS Library (AID 1347348). Note: % is set by controls: 0 for no effect and ±100 for the full control effect; nearly all actives have a fitted effect of over 55% in size. Put shortly: as §1
Assay [6] is described as follows: Panc-1005 Cancer Cell Toxicity qHTS against the NCATS CANVASS Library (AID 1347349). Note: % is set by controls: 0 for no effect and ±100 for the full control effect; nearly all actives have a fitted effect of over 60% in size. A digest of the protocol:
as §1

The nature of assay [7]: SW1088 Cancer Cell Toxicity qHTS against the NCATS CANVASS Library (AID 1347350). Note: nearly all actives have a fitted effect of over 75% in size. As to conditions: SW1088 viability, CellTiter-Glo luminescence, 72 h; at 38.3 µM (top of the series). A digest of the protocol:
as §1

Assay [8] is described as follows: U-118MG Cancer Cell Toxicity qHTS against the NCATS CANVASS Library (AID 1347351). Note: % is set by controls: 0 for no effect and ±100 for the full control effect. A digest of the protocol:
as §1

Assay [9] can be described thus: COV-362 Cancer Cell Toxicity qHTS against the NCATS CANVASS Library (AID 1347352). Note: % is set by controls: 0 for no effect and ±100 for the full control effect. Put shortly:
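1000 cells/well, 4 h pre-incubation 37 °C/5% CO2; 11-pnt titration; 72 h; CellTiter-Glo 15 min RT, luminescence.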

A short description of assay [10]: A2780 Cisplatin Sensitive Ovarian Cancer Cell Toxicity qHTS against the NCATS CANVASS Library (AID 1347353). Note: nearly all actives have a fitted effect of over 60% in size. The note with it: A2780 ovarian cancer viability, ATPLite luminescence, 72 h; at 46.1 µM (top of the series). Put shortly: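 750 cells/well, 4 h settle; 11-pt cpd titration; 72 h, 37 °C, 5% CO2; ATPLite 10 min RT; luminescence read.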

For the molecule `CC(C)Oc1cccnc1N(C)C1CCN(Cc2ccccc2)CC1`, the molecule was classed as inactive in assay [1].

In the case of `Nc1c(Cl)c(Cl)c(Cl)c(Cl)c1Cl`, the result in assay [1] was inactive.

Take `CN(C)[C@@H]1C(=O)C(C(N)=O)=C(O)[C@@]2(O)C(=O)C3=C(O)c4c(O)cccc4[C@@](C)(O)[C@H]3[C@H](O)[C@@H]12`: the result in assay [1] was inactive.

With `O=C(O)c1cc(Oc2ccc(C(F)(F)F)cc2Cl)ccc1[N+](=O)[O-]`, the activity change, negative = inhibition in [1] is 35.5% [at 1.74 µM].

For `O=C1C(I)=CC(=C(c2cc(I)c(O)c(I)c2)c2ccccc2C(=O)O)C=C1I`, the activity change, negative = inhibition in assay [1] is 34.1% [at 1.74 µM].

As to `NCCc1c[nH]c2ccccc12`, the outcome in assay [2], in assay [3], in assay [4], in assay [5], in assay [6] and in assay [7] was inactive. The molecule was called inactive in [8], in assay [9] and in assay [10].

As to `C=CCN1CC[C@]23CCCCC2[C@H]1Cc1ccc(O)cc13` (stereo not given in full), in assay [1], the outcome was inactive.

For the molecule `O=[N+]([O-])c1c(Cl)c(Cl)cc(Cl)c1Cl`, the activity change, negative = inhibition in assay [1] was 77.7% [at 3.57 µM].

Consider `NCCc1c[nH]c2ccc(O)cc12`, for which the call in assay [2], in [3], in assay [4], in assay [5], in assay [6] and in [7] was inactive. Further, the molecule was classed as inactive in assay [8], in assay [9] and in assay [10].

(Values after PubChem BioAssay (NCATS).)
